Drawing on the emibetuzumab library of Makowski et al. (2022), this text covers antigen binding call for 216 variants.

Some of the results follow. No count for the full screen is at hand.

B1: VH:VL chains; a variant is named by its letters at X, in order (parent)
chain 1: QVQLVQSGAEVKKPGASVKVSCKASGYTFTDYXMHWVRQAPGQGLEWMGXVNPNXXXTTYNQKFEGRVTMTTDTSTSTAYMELRSLRSDDTAVYYCARXNXLDXWGQGTTVTVSS
chain 2: DIQMTQSPSSLSASVGDRVTITCSVSSSVSSIYLHWYQQKPGKAPKLLIYSTSNLASGVPSRFSGSGSGTDFTLTISSLQPEDFATYYCQVYSGYPLTFGGGTKVEIK

The experiment covers variants of B1. Description: yeast display scFab, FACS + sequencing. As to conditions: with MET. The method in brief: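 For FACS, yeast displaying a heavy-chain CDR mutant scFab library were labelled with 1 nM HGFR-Fc and anti-Myc (PBSB, 1% milk, 3 h, room temperature), and the top 50% antigen-positive cells were gated. Input and round-3 sorted populations were deep sequenced in two replicates. The binding call was positive for sequences occurring in both antigen-positive samples and negative for sequences occurring only in input.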
As to YRGRGYGF, the antigen binding call was “binds”. The value for YRGGGYGF was “no binding”; that for YEGGGYSF was “no binding”. The value for YTGGDDGF was “no binding”; that for YRGRGYGA was “binds”. In the case of DRGGGDGV it was “no binding”.

As for YRGGGDGF, the antigen binding call is given as “binds”. Turning to SETGADVA, the antigen binding call was “no binding”. In the case of YTGRGSGV it was “binds”. The value for DTGRGSGV was “no binding”; that for VTGTGSLD was “no binding”; that for YTGRGSLD was “binds”. Consider YTGTSSLD, for which the antigen binding call is recorded as “no binding”.

For the variant FTGRGAGV, the antigen binding call is listed as “no binding”. In the case of YRARGASA it was “binds”. In the case of YRAGGASA it was “binds”; in that of YRARSASA, “binds”; in that of DRAGDDSA, “no binding”. In the case of YRAGGDSA it was “binds”. For VEGTGVGD, the antigen binding call is “no binding”. The value for DAGKGAVY was “no binding”. In the case of STTGGDGV it was “no binding”.

Turning to FAKTDAGF chain 1 G108D, the antigen binding call is on record as “no binding”. In the case of SGRGNAGD it was “no binding”. With YATKGFGD, the antigen binding call is given as “no binding”. In the case of FRTKGAAD it was “binds”; in that of FTAGGAAD, “no binding”.

Take YRAKGAAD: the antigen binding call was “binds”. The value for FKGEGAAD was “no binding”; that for FRGEGAAD was “binds”; that for YRTKGAAD was “binds”. In the case of ATGGGYVA it was “no binding”; in that of YTRGAASD, “no binding”. In the case of YKRGAAGD it was “binds”; in that of YRRGAAGD, “binds”; in that of YKRAAYGD, “no binding”. Turning to YKRGSAGD, the antigen binding call was “binds”.

As for FEKGSDVA, the antigen binding call is “no binding”. On to VETEGDVY, for which the antigen binding call was “no binding”. The value for FTGEDDVY was “no binding”; that for DEGGGAGS was “no binding”; that for DAGGGSSS was “no binding”. On to YKGGGAGS, for which the antigen binding call is given as “binds”.

Turning to YKGKGAGS, the antigen binding call is reported as “binds”. The value for DKEGGSSS was “no binding”; that for YKGKGYVD was “no binding”; that for VEGGTAGS was “no binding”.

As for YKGRSSSS, the antigen binding call is listed as “binds”. In the case of YKGKGSVS it was “binds”. Consider YEKEDYLA chain 1 G108D, for which the antigen binding call is “no binding”. FAKEGDGD: the antigen binding call was “no binding”.

As to VKAGGDGS, the antigen binding call is given as “no binding”. The value for YARGGAGA was “no binding”. In the case of YKGKGSSS it was “binds”; in that of YKRGGAGS, “binds”; in that of YKGKGSGA, “binds”. In the case of YTGTGSGA it was “no binding”; in that of YKGKGSGS, “binds”; in that of DTAESDLD, “no binding”. With SEARSSWV, the antigen binding call is listed as “no binding”. In the case of VKGRADGS it was “no binding”; in that of YKGKGAWS, “binds”; in that of AKGRAAAS chain 1 D103N, “no binding”.

For YKGRAAGS, the antigen binding call is given as “binds”. In the case of DKEGGDAV it was “no binding”; in that of FEKEGDAA, “no binding”; in that of YTARDVGV, “no binding”.

Turning to YRARGYGV, the antigen binding call is reported as “binds”. The value for YRARGSGV was “binds”; that for YTERGFGV was “no binding”. For the variant YRARGFGV, the antigen binding call was “binds”. For YRARGVGV, the antigen binding call is given as “binds”. In the case of YRARGAWV it was “binds”; in that of YAAGGDGV, “no binding”; in that of YRARGDGV, “binds”. In the case of YRARGAGV it was “binds”. For YRAETDGV, the antigen binding call is recorded as “no binding”. In the case of YRARSAWV it was “binds”; in that of SEEGTAGD, “no binding”; in that of YAKGDYSV, “no binding”. In the case of SETTDSLD it was “no binding”; in that of ARGRGAAS, “binds”; in that of AAEGDAAD, “no binding”. The value for AGGRGDVD was “no binding”; that for ARGRGAAD was “binds”. For the variant SGGRTYGV, the antigen binding call is listed as “no binding”. In the case of YRGRGDSV it was “binds”. In the case of YRGGGDSV it was “binds”; in that of YRGGDDSV, “no binding”. The value for YTGGGDGV was “no binding”. Regarding YRGGGDWV, the antigen binding call is reported as “binds”. In the case of YEGGGDWV it was “no binding”; in that of YTETGDSV, “no binding”; in that of VRGGGDWV, “no binding”. In the case of SETKGDWA it was “no binding”.

On to VTTKSDAV, for which the antigen binding call was “no binding”. The value for DEKGGSSA was “no binding”; that for DTTRGAVA was “no binding”. In the case of FRKRGAWY it was “binds”; in that of YRRGDAWY, “binds”. The value for DRRGDAVY was “no binding”.

With FRRGGAWY, the antigen binding call is reported as “binds”. The value for FRAGGAWY was “binds”.

YAGGGDGA: the antigen binding call is listed as “no binding”. The value for FRTKAAVY was “no binding”; that for FRAGGAVY was “binds”; that for FRRGGAGY was “binds”. For the variant FTKGSAGY, the antigen binding call is “no binding”.

Regarding FRRRGAWY, the antigen binding call is on record as “binds”. The value for YRRGGAWY was “binds”; that for FRGEAVVY was “no binding”; that for VAGGDDGA was “no binding”. Take FGGENDGD: the antigen binding call is given as “no binding”. The value for VGGTSSSS was “no binding”; that for VRKRGSSS was “binds”. The value for VRTRGSSS was “binds”. With DETGNVWF, the antigen binding call is reported as “no binding”. In the case of VTGEDDAA it was “no binding”; in that of DAGGADVA, “no binding”; in that of YRAGSAAD, “binds”. Turning to YRARSAAD, the antigen binding call is on record as “binds”. In the case of YREGDAAD it was “no binding”; in that of YRAGDAAD, “binds”. In the case of YAARAALD it was “no binding”; in that of YRARSALD, “binds”. In the case of DAGGGYSV it was “no binding”; in that of DKEGGSSA, “no binding”.

For the variant DKTGNDVV, the antigen binding call is given as “no binding”. Turning to AATRNVGV, the antigen binding call is given as “no binding”.

In the case of YAARAAVD, the antigen binding call is “no binding”. Take YRARSAVD: the antigen binding call was “binds”. In the case of VGGTSDGV it was “no binding”.

Regarding DKGRSAGD, the antigen binding call is “no binding”. For YKGRDASD, the antigen binding call is recorded as “no binding”. In the case of YKGRDAWD it was “binds”. On to YKGRDALD, for which the antigen binding call is listed as “binds”. Consider YKGRDAGD, for which the antigen binding call was “binds”.

For the variant YKGRDDVA, the antigen binding call is recorded as “no binding”.

In the case of SGKKAVWV, the antigen binding call was “no binding”. In the case of VEAGDDVY it was “no binding”; in that of VTGANDWV, “no binding”. The value for SKGRSDVV was “no binding”. VTGEDAGA: the antigen binding call is reported as “no binding”. In the case of DTERGSLV it was “no binding”; in that of YRERGAAV, “binds”; in that of YRERGSAV, “binds”. The value for VRERGDLV was “no binding”; that for VRERGSAV was “binds”. In the case of FRERGSAV it was “binds”; in that of VRERGVGV, “no binding”; in that of VTGEADAS, “no binding”. On to DATGGDVA, for which the antigen binding call is “no binding”. Consider DAGGAAAV, for which the antigen binding call was “no binding”.

VEEEGDGA: the antigen binding call was “no binding”.

Turning to YKGKGAWY, the antigen binding call was “binds”.

YRGKGAWY: the antigen binding call is on record as “binds”.

VKEKGAWY: the antigen binding call is “no binding”.

YRGKDAWY: the antigen binding call was “binds”. The value for FKGKGAWY was “binds”; that for AKGGAAVY was “no binding”. In the case of AETKGALD it was “no binding”.

SKGKGAWY: the antigen binding call is listed as “binds”.

YRGKDAAY: the antigen binding call is “binds”. The value for YRGKDAWS was “binds”; that for YAGKTAWS was “no binding”.

Regarding YRGKGAGY, the antigen binding call is reported as “binds”. In the case of SKAGDAWY it was “no binding”; in that of SEARSDAV, “no binding”; in that of YRRRGSLY, “binds”. The value for DRAGDDLY was “no binding”; that for FRRRGSLY was “binds”; that for FRAGGSLY was “binds”. In the case of YRKKGALY it was “binds”.

As for VAGTGDWV, the antigen binding call is “no binding”. In the case of DKREADGA it was “no binding”. In the case of VEERDAGD it was “no binding”; in that of VTEGDAGA, “no binding”. The value for SKTRAFVA was “no binding”. Regarding SRGGGVGY, the antigen binding call is “no binding”. For YRRRGALY, the antigen binding call is given as “binds”. The value for SREAAAVY was “no binding”. In the case of SRAGGSLY it was “binds”; in that of DAERDSGV, “no binding”. With YRTGDDVF, the antigen binding call is on record as “no binding”. The value for VRGGDDWF was “no binding”. The value for YRARGAGF was “binds”; that for VRARGAWF was “binds”; that for YRARGAWF was “binds”. In the case of YRARSDVF it was “binds”; in that of YRARDDVF, “no binding”. VRTEDDWF: the antigen binding call is listed as “no binding”.

With SEGADAVA chain 1 G106S, the antigen binding call is recorded as “no binding”. On to VETGNDGA, for which the antigen binding call is on record as “no binding”. Take YRARSAGF: the antigen binding call is listed as “binds”. In the case of VRAGDDVF it was “no binding”; in that of VGTKGAGF, “no binding”; in that of YRARSAGF chain 1 G108D, “no binding”. The value for VRARGAGF was “binds”.

For the variant DEKKADWA, the antigen binding call is on record as “no binding”. In the case of SEEGTDGV it was “no binding”; in that of YKGRGYWY, “binds”.

Regarding YKTESYWY, the antigen binding call is reported as “no binding”. Take YKGRGYSY: the antigen binding call is on record as “no binding”. The value for YRGRGYWY was “binds”; that for YRGRGSWY was “binds”; that for YTEETDGF was “no binding”. SEARSYAV: the antigen binding call is “no binding”. Regarding SKGTDDWV, the antigen binding call is listed as “no binding”. As for SAEEDDVY, the antigen binding call is on record as “no binding”.

As to VTGEDDGS, the antigen binding call is reported as “no binding”. In the case of YRGKGAGF it was “binds”; in that of YRGASSGF, “binds”; in that of YRGADFGF, “no binding”. Regarding YRGGSAGF, the antigen binding call is given as “binds”. In the case of YRTGTAGF it was “binds”; in that of YRGGTFGF, “no binding”.
